Screening data: PubChem, National Center for Advancing Translational Sciences (NCATS)
Giardia kill = Giardia lamblia killing | Giardia lamblia trophozoite viability | activity change, % at 7.66 µM, hits read low | hit rate 0.15% among 340,000 | AID 540267; in the data active = activity change below about -80%; inconclusive = between about -30% and that limit;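 also: parasites exposed to compound for two days anaerobically before the ATP read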
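Trophozoite viability was measured as ATP-dependent luminescence, read 15-30 min after reagent addition. Before that, parasites at 100 cells/well were exposed to compounds for 48 h, anaerobically, at 37 deg C.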
PI4K2A inh = blocks human PI4K2A kinase activity; purified PI4K2A, ADP-Glo luminescence, 1 h; hits give low values; activity change, negative = inhibition, % at 76.9 µM; hit rate 0.13% among 420,000; AID 1346378; in the data active = activity change below about -50%; inconclusive = mostly about -30% to -49%;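 also: -100% = wells without enzyme as full effect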
Target sequence (Q9BTU6 whole entry, looked up): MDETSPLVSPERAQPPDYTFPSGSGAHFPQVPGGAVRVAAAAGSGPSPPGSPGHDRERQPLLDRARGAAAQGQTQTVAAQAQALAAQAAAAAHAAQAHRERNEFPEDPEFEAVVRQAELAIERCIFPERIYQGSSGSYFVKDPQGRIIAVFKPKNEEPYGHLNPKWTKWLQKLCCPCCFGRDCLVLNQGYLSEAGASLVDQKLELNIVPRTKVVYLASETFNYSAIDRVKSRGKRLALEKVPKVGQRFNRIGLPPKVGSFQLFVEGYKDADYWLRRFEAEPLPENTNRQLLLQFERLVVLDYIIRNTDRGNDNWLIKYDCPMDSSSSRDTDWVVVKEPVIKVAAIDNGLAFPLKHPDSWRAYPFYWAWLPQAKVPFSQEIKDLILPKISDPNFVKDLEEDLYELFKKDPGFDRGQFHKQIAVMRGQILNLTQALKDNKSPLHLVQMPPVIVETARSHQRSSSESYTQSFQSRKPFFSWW
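PI4K2A activity was measured by ADP-Glo luminescence: enzyme (4 ug/mL stock) and phosphatidylinositol (1.2 mM stock) in Tris pH 7.5/MgCl2/EGTA/Triton X-100 buffer were reacted with ATP (300 microM stock) for one hour at ambient temperature.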
KB-3-1 cytotox = KB-3-1 parental cell cytotoxicity. hit rate 1.4% among 400,000. AID 1347075. KB-3-1 viability, CellTiter-Glo ATP luminescence, 72 h. Potency, µM (series often up to 46.1 µM), actives largely listed as cytotoxic; also: potency is read from the fitted curve at half-maximal effect; nearly all actives have a fitted effect of over 60% in size
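Multi-concentration cytotoxicity screen in KB-3-1 cells grown in DMEM lacking phenol red with 10% FBS. After 72 h at 37 °C with compound, ATP-dependent luminescence was recorded.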
Nrf2 inh = Nrf2 pathway inhibition. hit rate 2.1% among 360,000. Potency, µM (doses to about 46 µM), for the others: at the top dose activity change, negative = inhibition, usual class: inhibitors. A549 ARE-Fluc reporter, luciferase luminescence, 18-24 h; also: potency is read from the fitted curve at half-maximal effect; nearly all actives have a fitted effect of over 60% in size
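A549 ARE_Fluc cells, 5000/well, 5% FBS OPTI-MEM; compounds in dose-response, 18-24 h at 37 °C/5% CO2; CellTiter-Fluor viability read (Ex 405/Em 525), then BugLite luciferase luminescence = Nrf2 activity.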
A549 tox = counter-screen for Nrf2 inhibitors: cytotoxicity in A549 cells | hit rate 0.16% among 390,000 | AID 504648 | Potency, µM (doses to about 46 µM), inactives show at the highest dose activity change, negative = cytotoxicity, usual class: inhibitors | A549 ARE-Fluc cells, CellTiter-Fluor viability, 18-24 h; also: potency is read from the fitted curve at half-maximal effect
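Cytotoxicity counterscreen: CellTiter-Fluor fluorescence was measured in A549 ARE_Fluc cells after 18-24 h of compound exposure in a concentration series. The subsequent BugLite luminescent read reports ARE-luciferase activity.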
KB-V1 cytotox = KB-V1 MDR subline cytotoxicity; KB-V1 MDR cells viability, CellTiter-Glo, 72 h; Potency, µM (titrated, usually from 46.1 µM), hits mostly cytotoxic; hit rate 3.4% among 400,000; also: potency is read from the fitted curve at half-maximal effect; nearly all actives have a fitted effect of over 60% in size
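Compound-treated KB-V1 multidrug-resistant cells, 72 h, 37 degrees C; viability by CellTiter-Glo. Fitted qHTS curves give the values.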
Numbers without * were called inactive; i = inactive; ? = inconclusive; · = not tested or not shown; ! = repeats disagree. This is a sample that favours compounds with a hit; in the whole collection about 5.7% have one here. Unless noted, calls follow the shape of the dose curve; as a rule, active = well fitted curve in the direction sought with a large enough effect; inconclusive = small, poorly fitted or top-dose-only effect, or another doubt; inactive = no such curve, though single readings can be large; an effect the other way counts as inactive or inconclusive. Unless noted, % is scaled to controls: 0 for no effect and ±100 for the full control effect.

SMILES	Giardia kill	PI4K2A inh	KB-3-1 cytotox	Nrf2 inh	A549 tox	KB-V1 cytotox
COC(=O)[C@]12C[C@H](CC(=O)NCCCN3CCCC3=O)C(=O)N(Cc3ccco3)C1=C[C@H](COCc1ccccc1)O[C@@H]2C	·	-2	·	·	·	·
c1ccc(N2CCN(c3c4c(nc5ncnn35)CCC4)CC2)cc1	-2	4	i	12µM*	-14%	2.9µM*
Cc1ccc(NC(=O)CN(c2ccccc2)S(=O)(=O)N(C)C)cc1Cl	·	3	?	-15%	-3%	12µM*
O=C(Nc1ccc(F)cc1)c1nn(-c2ccccc2)c(=O)cc1Cl	25	4	4.6µM*	18µM*	?	?
CCCCCN1CCCCC(NC(=O)c2ccc3ccccc3c2)C1=O (stereo not given)	·	4	·	·	·	·
Cc1ccccc1OCCNC(=O)CNC(=O)c1ccccc1O	-2	-1	i	·	-6%	16µM*
COc1ccc(-c2nc3sc(CCNC(=O)C(=O)Nc4ccccc4C#N)c(C)n3n2)cc1	·	-1	·	·	-2%	·
Clc1ccsc1-c1csc(-c2cccnc2)n1	-10	8	21µM*	·	?	?
CCOc1ccccc1NC(=O)Cn1nnc(C(=O)NCc2ccco2)c1N	9	1	0.01µM*	-8%	?	0.26µM*
O=C(Nc1ccncc1)C1CCN(S(=O)(=O)c2cccc(C(F)(F)F)c2)CC1	-5	3	i	16µM*	-4%	i
COc1ccccc1N(C)C	·	·	i	·	·	i
Cc1cc(C(=O)COc2cccc([N+](=O)[O-])c2)c(C)n1C1CC1	3	4	i	-7%	2%	i
O=C(Nc1nc(-c2cccs2)c(C(=O)C(F)(F)F)s1)c1ccco1	7	-5	i	?	2%	i
Cc1c(C(=O)OCc2ccccc2)[nH]c2c1C(=O)CC(c1ccc(Cl)cc1)C2 (stereo not given)	·	1	·	-2%	-4%	·
Cn1nnnc1Sc1ncnc2scc(-c3cccc4c3sc3ccccc34)c12	6	0	21µM*	-16%	?	?
Cc1ccc(-c2cc(C(=O)NN=Cc3cccc4ccccc34)[nH]n2)cc1C	·	-5	·	·	·	·
Fc1cccc2sc(Nc3nc4ccccc4s3)nc12	-6	-2	i	?	12%	21µM*
Cc1ccc(S(=O)(=O)NCc2ccccc2)cc1C(=O)N(C)Cc1ccccc1F	0	-2	i	-15%	-3%	?
O=C1c2ccccc2C(=O)N1c1cccc(O)c1	-30	·	?	0%	4%	i
COc1ccc2nc(SCc3ccccc3C)nc(C)c2c1	14	-7	i	8%	5%	15µM*
Cc1nc(N2CCCC2)c2c(C(=O)Nc3ccc(C)c(Cl)c3)c(C)oc2n1	·	4	·	?	0%	·
O=c1cnn([C@@H]2O[C@H](CO)[C@@H](O)[C@H]2O)c(=O)[nH]1	12	-5	?	?	-3%	4.1µM*
CN(C)[C@@H]1CCN(c2cccc3c2S(=O)(=O)N(C2CC2)CCCO3)C1	·	2	·	·	·	·
CCC1=Nc2cc(C(=O)NCc3ccco3)ccc2Sc2ccc(C)cc21	-11	3	?	?	-28%	0.16µM*
Cc1ccc(OCC(=O)Nc2nnc(S(=O)(=O)N3c4ccccc4CC3C)s2)cc1 (stereo not given)	·	-1	i	28%	-1%	i
